Assay results published in article PMC4336329 (PLoS ONE, 2015).
The campaign covered roughly 310,000 compounds. About 14,000 (4.5%) showed an effect of 50% or more. Effects have a minus sign here. The list comes from a sample in which strong results are over-represented; it also holds similar structures and randomly drawn compounds.

biological target: human ether-à-go-go-related gene (hERG) potassium channel (human, UniProt Q12809); experiment: primary screen, population patch clamp on CHO cells stably expressing hERG; higher = less effect of the substance
Sequence (Q12809 whole entry, looked up): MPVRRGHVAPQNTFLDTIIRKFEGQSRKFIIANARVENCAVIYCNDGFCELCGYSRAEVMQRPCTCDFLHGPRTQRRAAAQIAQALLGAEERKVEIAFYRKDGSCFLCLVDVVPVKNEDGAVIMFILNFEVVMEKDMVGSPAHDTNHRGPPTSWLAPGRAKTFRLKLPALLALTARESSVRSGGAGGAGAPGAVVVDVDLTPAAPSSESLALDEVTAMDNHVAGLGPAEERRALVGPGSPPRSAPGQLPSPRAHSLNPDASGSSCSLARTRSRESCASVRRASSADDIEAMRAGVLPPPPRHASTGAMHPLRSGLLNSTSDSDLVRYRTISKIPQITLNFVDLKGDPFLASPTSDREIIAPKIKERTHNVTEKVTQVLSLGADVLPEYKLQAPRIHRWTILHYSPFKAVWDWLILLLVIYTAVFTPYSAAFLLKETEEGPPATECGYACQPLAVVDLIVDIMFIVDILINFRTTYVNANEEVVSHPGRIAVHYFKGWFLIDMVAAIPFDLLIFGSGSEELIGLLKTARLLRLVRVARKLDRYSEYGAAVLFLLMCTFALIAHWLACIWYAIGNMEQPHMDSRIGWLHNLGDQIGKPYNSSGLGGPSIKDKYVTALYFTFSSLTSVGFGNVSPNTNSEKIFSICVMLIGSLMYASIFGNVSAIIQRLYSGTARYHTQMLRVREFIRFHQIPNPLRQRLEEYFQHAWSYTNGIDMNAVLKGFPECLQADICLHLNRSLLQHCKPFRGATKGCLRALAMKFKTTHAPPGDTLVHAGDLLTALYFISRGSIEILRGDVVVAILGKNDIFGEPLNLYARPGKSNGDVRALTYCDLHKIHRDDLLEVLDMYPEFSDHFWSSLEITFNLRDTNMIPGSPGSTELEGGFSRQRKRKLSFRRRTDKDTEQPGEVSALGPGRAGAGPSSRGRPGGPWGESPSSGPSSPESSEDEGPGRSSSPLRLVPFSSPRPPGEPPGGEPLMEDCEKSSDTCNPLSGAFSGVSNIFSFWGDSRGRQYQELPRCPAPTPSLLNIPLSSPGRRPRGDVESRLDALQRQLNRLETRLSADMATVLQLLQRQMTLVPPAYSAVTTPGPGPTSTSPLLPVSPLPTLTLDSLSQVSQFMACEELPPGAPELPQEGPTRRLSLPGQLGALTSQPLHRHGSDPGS
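Note: peak tail current of the secondary pulse compared with the same well before compound.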

Row | SMILES | hERG current change (%, negative = inhibition) at 10uM [%]
1 | CCCCn1c(=O)[nH]c(=O)c2c1nc(-c1ccc(-c3ccccc3)cc1)n2C | 20.2
2 | CC(C)(C)C(=O)Cn1ncc(N2CCOCC2)c(Br)c1=O | -0.203
3 | COC(=O)c1ccccc1NC(=S)NC(NC(=O)COc1ccccc1)C(Cl)(Cl)Cl (stereo not drawn) | 7.66
4 | NC(=O)CN(C/C=C/c1ccccc1)C/C=C/c1ccccc1 | 20.6
5 | CC1(C)Oc2ccc3ccc(=O)oc3c2[C@@H](O)[C@H]1O | 15.5
6 | Cl.c1ccc(CN(CC2=NCCN2)c2ccccc2)cc1 | -29.7
7 | CC(C)CCN1CCN(Cc2cccc(-n3cccn3)c2)CC1CCO (stereo not drawn) | -57.6
8 | COc1ccccc1NC(=O)Nc1nn(C)c2cccc(OC)c12 | 2.03
9 | COc1ccccc1NS(=O)(=O)c1cccc(C(=O)NC2CCN(Cc3ccccc3)CC2)c1 | -56
10 | O=C(NCc1nnc2c3ccccc3c(-c3ccccc3)nn12)c1ccccc1Cl | -78.9
11 | [Cl-].[NH3+]CCCn1c(C(=O)c2ccc(Cl)cc2)c2ccc(C(F)(F)F)cc2[n+]1[O-] | -79.2
12 | CC(=O)c1ccc(NC(=O)CN2CCC(C(=O)c3ccc(F)cc3)CC2)cc1 | -22.9
13 | C=Cn1c(C(=O)O)ccc1-c1ccc(CC)cc1 | -5.29
14 | O=C(c1cnc(-c2ccc(Cl)cc2)s1)c1ccc(Cl)cc1Cl | 5.71
15 | O=C(c1cc(C2CC2)on1)N1CCN(c2ccccc2)CC1 | -14.1
16 | O=C(COc1ccc(Br)cc1Cl)N1CCN(c2ncccn2)CC1 | -49.7
17 | CN(C)S(=O)(=O)n1cc(/C=C(\NC(=O)c2ccccc2)C(=O)NCCCn2ccnc2)c2ccccc21 | 8.31
18 | COc1ccc(CNC(=O)CCOc2ccc(C(C)(C)C)cc2)cc1 | 8.47
19 | COc1cc(/C=C2\S/C(=N/S(=O)(=O)c3ccccc3)NC2=O)c([N+](=O)[O-])cc1OC | 4.25
20 | COc1ccc(C(=O)NCC(=O)OCC(=O)Nc2cccc(S(=O)(=O)N3CCCC3)c2)cc1 | -15.8
21 | COc1cc(O)c(C(CCN2CCCC2)c2ccc3c(c2)OCO3)c(OC)c1 (stereo not drawn) | -72.5
22 | Cc1cccc(NC(=O)N2CCCCCC2)c1 | -8.87
23 | Cc1oc2cc(OCc3cnn(-c4ccccc4)c3)ccc2c(=O)c1Oc1ccccc1F | -11.2
24 | CC(=O)c1ccc(OCC(O)CN2CCN(c3ccc(F)cc3)CC2)cc1.Cl (stereo not drawn) | -67.4
25 | O=C(NNC(=S)NCc1ccco1)c1ccc(Cl)s1 | 14.5

Row | SMILES | hERG current change (%, negative = inhibition) at 10uM [%]
26 | CCC(C)(C)n1nnnc1C(c1ccc2ncccc2c1)N1CCN(c2ccc(O)cc2)CC1 (stereo not drawn) | -31.7
27 | CCNc1nc(NC(C)C)nc(N(C#N)CCOc2ccccc2)n1 | -26
28 | COc1cccc(Nc2c([N+](=O)[O-])cncc2[N+](=O)[O-])c1 | -2.64
29 | CCOc1ccc(Nc2ccnc3cc(Cl)ccc23)cc1 | -7.97
30 | CC1Cc2ccccc2N1c1ncnc(N)c1[N+](=O)[O-] (stereo not drawn) | -24.2
31 | Cc1ccc(F)cc1CNC(=O)c1cc(COc2ccc3ncccc3c2)on1 | 5.04
32 | COc1ccc(C)cc1S(=O)(=O)NCC(c1ccco1)N1CCc2ccccc2C1 (stereo not drawn) | -62.8
33 | Cc1ccc(CN2C(=O)CCC2C(=O)NCCN(CC(C)C)CC(C)C)cc1 (stereo not drawn) | -13.4
34 | COc1ccc(N(CC(=O)NC2CCCCC2)C(=O)c2ccc(C)s2)c(OC)c1 | -18.1
35 | Cc1ccc2nc(C)c3c(c2c1)OC(C(C)(Cl)Br)C3 (stereo not drawn) | -16.5
36 | CC(C)CCNC(=O)C1CCN(C(=O)N(C)C)CC1 | 14.5
37 | COc1ccccc1CCc1nnc(CCC(=O)NCCOc2cccnc2)o1 | 7.9
38 | CCOC(=O)c1c(-c2ccccc2)oc2ccc(O)c(CN3CCN(C)CC3)c12 | -23.5
39 | Cc1ccc(SC(C)c2nc(-c3ccncc3)no2)cc1 (stereo not drawn) | -24.3
40 | O=C1Nc2ccc(F)cc2C12Nc1ccccc1-c1nnc(SCc3ccccc3)nc1O2 (stereo not drawn) | -13.2
41 | CC(C)(C)n1nnnc1C(c1cccs1)N(Cc1cccnc1)Cc1ccccc1Cl (stereo not drawn) | -11.4
42 | CS(=O)(=O)Nc1cccc(C(=O)CC2(O)C(=O)Nc3ccccc32)c1 (stereo not drawn) | 8.15
43 | COc1cccc(NC(=O)N2CCCC2C(=O)NC2CC2)c1 (stereo not drawn) | 3.61
44 | CCc1ccccc1NC(=O)COC(=O)c1c(C)nsc1NC | -2.87
45 | COC(=O)c1ccc(OC)c(CSc2nnc(-c3ccc(C(C)(C)C)cc3)o2)c1 | 9.83
46 | CCOC(=O)N1CCN(S(=O)(=O)c2ccc(C(=O)N(CCCN(C)C)c3nc4c(F)cc(F)cc4s3)cc2)CC1.Cl | -51.3
47 | CN(c1cccc2cccnc12)S(=O)(=O)c1ccccc1 | -8.43
48 | COc1ccc(N(CC(=O)N2CCc3ccccc32)S(=O)(=O)c2c(C)n[nH]c2C)cc1 | -18.6
49 | COc1ccc(S(=O)(=O)N2CCC(O)(c3ccc(Cl)cc3)CC2)cc1 | 24.2
50 | COC(=O)C1=C(c2ccc(OC)c(OC)c2)C[C@@H]2CC[C@H]1N2C(=O)NCCCOC(C)C | 15.3

Row | SMILES | hERG current change (%, negative = inhibition) at 10uM [%]
51 | Cc1ccc(F)cc1NC(=O)N1CCCN(c2ccc(C(F)(F)F)cn2)CC1 | -43.3
52 | O=c1[nH]c(=O)n(Cc2ccco2)c(O)c1/C=N/N1CCCCC1 | 3.21
53 | OCCCc1nc2ccccc2n1CCCCOc1ccccc1 | -57.2
54 | Clc1ccc(N2CCN(Cc3ccc(Br)o3)CC2)cc1 | 7.93
55 | COc1ccc(N2CC(C(=O)NCCC3=CCCCC3)CC2=O)c(OC)c1 (stereo not drawn) | -4.67
56 | Cc1ccc(C)c(CN2CCC(CNC(=O)Nc3cccc(Cl)c3C)CC2)c1 | -43.1
57 | COc1ccc(F)cc1CN1CCN(CC(=O)N2CCc3ccccc32)CC1 | -48.1
58 | CN(C)c1ccc(/C=N/NC(=O)c2ccco2)cc1 | 1
59 | CCOC(=O)N1CCC(n2c(SCC(=O)NCCC3=CCCCC3)nc3ccccc3c2=O)CC1 | -59.3
60 | CC(C)OC(=O)Nc1ccc2c(c1)N(C(=O)CCN(C)C)c1ccccc1CC2.Cl | -20.8
61 | COc1ccc(S(=O)(=O)N(C)C)cc1NC(C)C(=O)Nc1cccc(C#N)c1 (stereo not drawn) | -23.5
62 | O=C(O)C(=O)O.c1ccc(CN2CCC(N3CCC(N4CCCCCC4)CC3)CC2)cc1 | 16.5
63 | CCN(CC(=O)NCc1ccc(Cl)cc1)S(=O)(=O)c1ccc(F)cc1 | -19.1
64 | Nc1nccc(-c2ccc(-n3cnc4ccccc43)cc2)n1 | -25.3
65 | O=C(NCCCN1CCC(Cc2ccccc2)CC1)C1CCN(S(=O)(=O)N2CCC3(CC2)OCCO3)CC1 | -42.7
66 | Cc1nnc(NC(=O)CN2CCN(Cc3c(Cl)cccc3Cl)CC2)s1 | 9.97
67 | Cc1ncc(CN2CCC(N3CCC(C(=O)N4CCCC4)CC3)CC2)s1 | -18.1
68 | CN(CCc1cn[nH]c1)Cc1nc(C(c2ccccc2)c2ccccc2)no1 | -38.5
69 | COc1nc(OC)nc(N2CCC(C(=O)NCc3ccc(F)cc3)CC2)n1 | -44.9
70 | CCOC(=O)c1c(NC(=O)CSc2nnc(CNC(=O)c3ccco3)n2C)sc2c1CCC2 | -50.1
71 | COCCn1c(C)cc(C(=O)CSc2ccc3ccccc3n2)c1C | -0.727
72 | CN(Cc1cccs1)C(=O)c1ccc(S(=O)(=O)NCc2ccco2)cc1 | -54.2
73 | O=C(C1CCCN(S(=O)(=O)c2ccc(Cl)cc2)C1)N(Cc1cccs1)C1CC1 (stereo not drawn) | -63
74 | CCOC(=O)C1CCCN(C(=O)CSc2ccc(NC(C)=O)cc2)C1 (stereo not drawn) | 14.9
75 | O=[N+]([O-])c1c(Nc2ccccn2)cc(Cl)c2nonc12 | 9.59

Row | SMILES | hERG current change (%, negative = inhibition) at 10uM [%]
76 | COc1ccc(S(=O)(=O)N(CC(=O)Nc2ccccc2C(=O)N2CCOCC2)c2ccc(F)cc2)cc1 | -57
77 | O=C(CCC(=O)N1CCCC1)Nc1ccc([N+](=O)[O-])cc1 | -1.25
78 | Cc1cc(C)c(CN2CCC(n3nccc3NC(=O)C3CCCC3)CC2)cc1C | -70.7
79 | COc1cccc(N2CC(C(=O)Oc3ccc4ccccc4c3)CC2=O)c1 (stereo not drawn) | -7.91
80 | COC(CNC(=O)c1cccc2c1C(=O)N(Cc1cccnc1)C2)OC | -15.3
81 | O=C(Nc1cc(F)cc(F)c1)c1ccc(NCCc2ccccc2)c([N+](=O)[O-])c1 | 3.74
82 | Cc1ccc(Oc2ccc(NC(=O)Cn3ccsc3=N)cc2)cc1.Cl | -45.1
83 | O=c1[nH][nH]cc1C=Nc1ccc(Oc2ccccc2)cc1 | 11.6
84 | CC(CN1CCCCC1)OC(=O)c1ccc(Cl)cc1.Cl (stereo not drawn) | -36.4
85 | COCCCNC(=O)c1ccc2c(=O)n(Cc3ccccc3OC)c(=S)[nH]c2c1 | 6.43
86 | CN1CCN(C(=O)/C(=C\c2ccccc2)c2ccccc2)CC1 | -59.9
87 | Cc1ccc(C2CC(=O)C(C=NCCN3CCN(C(=O)Cc4ccccc4)CC3)=C(O)C2)cc1 (stereo not drawn) | -42.8
88 | CCOc1ccc(N(CC(=O)NC(C)(C)C)C(=O)c2ccco2)cc1 | -1.84
89 | O=S(=O)(NCc1cccs1)c1ccc(Br)s1 | 2.07
90 | O=C(Nc1ccnn1C1CCN(C(=O)c2ccc(Cl)cc2)CC1)C1CC1 | -24.2
91 | O=P(O)(O)O.c1ccc(CN(CC2=NCCN2)c2ccccc2)cc1 | -17.3
92 | COc1ccc(CCN(C)CC(O)c2ccccc2)cc1OC.O=C(O)C(=O)O (stereo not drawn) | -32.2
93 | N#CC(C#N)=Cc1ccc(N2CCCC2)cc1 | 4.17
94 | CC(C)(C)c1nc2ccc(NS(=O)(=O)c3ccc(F)c(F)c3F)cc2[nH]1 | 10.6
95 | CCN1CCN(C(=O)c2ccc3nc(-c4ccccc4)c(-c4ccccc4)nc3c2)CC1 | -17.4
96 | Cl.O.O=C1C2CCCCN2C(=O)N1CCCCN1CCN(c2ccccc2Oc2ccccc2)CC1 (stereo not drawn) | -55.7
97 | CC1CCN(CCCCOc2ccc(C(C)(C)C)cc2)CC1.O=C(O)C(=O)O | -59.6
98 | Nc1nc2n(n1)C(c1ccccc1)CC(c1ccc(F)cc1)N2 (stereo not drawn) | -10.1
99 | O=C(CSc1ccc2nnc(-c3cccs3)n2n1)N1CCCC1 | -43.4
